Compounds without any hit were thinned out: in the full panel of roughly 83,000, 20% have a hit.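 A percent growth of 40 corresponds to 60% growth inhibition; 0 means no net growth; -100 means all cells died. Active threshold: below 10.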 Values without a mark were called inactive. Calls of active or inactive are those of the source.

These results are taken from PubChem BioAssay (NCI).

Test systems include NCI-H23 lung; NCI-H226 lung; NCI-H322M lung; HOP-62 NSCLC; NCI-H460 lung; NCI-H522 lung; A549/ATCC NSCLC; 786-0 renal; COLO 205 colon; DU-145 prostate.
Holding throughout (assay): NCI-60 one-dose screen, 48 h (100 = growth as untreated, 0 = no growth, -100 = all killed)
What all share (settings): 10 µM

Take `CSc1nc(=O)n(Cc2ccc(Cl)cc2)c(=O)[nH]1`: the growth in the assay on NCI-H23 lung was 100%; with NCI-H226 lung, 108%; with NCI-H322M lung, 127%; in the assay on HOP-62 NSCLC it was 92.1%; in the assay with NCI-H460 lung, 108%; with NCI-H522 lung, 90.7%. The growth in the assay on A549/ATCC NSCLC was 99.1%; with 786-0 renal, 101%; in the assay on COLO 205 colon it was 104%; in the assay with DU-145 prostate, 104%.

Take `COc1ccc2c(c1)[n+]([O-])c(C#N)c(NC(=O)c1ccco1)[n+]2[O-]`: the growth in the assay on NCI-H23 lung is 99.9%; in the assay on NCI-H226 lung, 97.7%; in the assay on NCI-H322M lung, 95.2%; with HOP-62 NSCLC, 93.7%; in the assay on NCI-H460 lung, 107%; with NCI-H522 lung it was 98.1%. The growth with A549/ATCC NSCLC is 111%; in the assay on 786-0 renal it was 105%; in the assay with COLO 205 colon, 96.2%.

For `N#CCCN1C/C(=C/c2ccc(Br)cc2)C(=O)/C(=C/c2ccc(Br)cc2)C1`, the growth was -30.8% (active) in the assay on NCI-H23 lung; -77.6% (active) with NCI-H226 lung; -23.2% (active) with NCI-H322M lung; -59.4% (active) in the assay with HOP-62 NSCLC; -55.2% (active) with NCI-H460 lung; -68.4% (active) in the assay with NCI-H522 lung. Besides, the growth was -37.6% (active) in the assay on A549/ATCC NSCLC, -67.9% (active) in the assay with 786-0 renal, -93.9% (active) in the assay with COLO 205 colon and -48.4% (active) in the assay on DU-145 prostate.

Consider `COc1cc(C)ccc1C(=O)c1ccc(C)cc1OC`, for which the growth is 48.6% with NCI-H23 lung; 62.9% with NCI-H226 lung; 44.5% with NCI-H322M lung; 27.7% with HOP-62 NSCLC; 5.93% (active) with NCI-H460 lung; -6.71% (active) with NCI-H522 lung. For the same compound, the growth was 26.9% in the assay on A549/ATCC NSCLC, 48.7% in the assay on 786-0 renal, -24.9% (active) with COLO 205 colon and 0.538% (active) in the assay with DU-145 prostate.

`CCOCCOCCOCCOCCOCCOCCOCCOCCOCCO` (tested in a mixture with another compound): the growth is 7.79% (active) in the assay with NCI-H23 lung; 28.2% in the assay on NCI-H226 lung; 51.4% in the assay on NCI-H322M lung; 24.4% in the assay with HOP-62 NSCLC; 12.9% in the assay with NCI-H460 lung; -66.5% (active) in the assay on NCI-H522 lung. Besides, the growth is 14% with A549/ATCC NSCLC, 39.3% with 786-0 renal, -89.7% (active) with COLO 205 colon and 28.1% in the assay on DU-145 prostate.

For `COc1cccc(C(=O)Nc2ccc(CN3CCc4nc5cc(OC)c(OC)cc5cc43)cc2)c1`, the growth in the assay on NCI-H23 lung is 56.9%; in the assay with NCI-H226 lung, 68.4%; in the assay with NCI-H322M lung, 61.7%; in the assay with HOP-62 NSCLC, 81%; in the assay on NCI-H460 lung, 9.4% (active); in the assay with NCI-H522 lung, 42.7%. For the same compound, the growth in the assay with A549/ATCC NSCLC is 36.5%; with 786-0 renal, 64.1%; in the assay on COLO 205 colon it was 44.1%; in the assay with DU-145 prostate, 46.1%.

As for `COc1cc2c(cc1OCCCCCCN1CCN(CC(=O)Nc3ccc(Cl)cc3C(=O)c3ccccc3Cl)CC1)N=CC1CCCN1C2=O` (configuration not stated), the growth is -56.1% (active) in the assay on NCI-H23 lung; -82% (active) in the assay on NCI-H226 lung; -97.8% (active) in the assay on NCI-H322M lung; -77.9% (active) in the assay with HOP-62 NSCLC; -30.5% (active) in the assay with NCI-H460 lung; -69% (active) in the assay on NCI-H522 lung. Also, the growth in the assay with A549/ATCC NSCLC was -93% (active); with 786-0 renal it was -85.4% (active); in the assay with COLO 205 colon, -60.1% (active).

For `Cc1cs/c(=N\NC(=O)c2cc(-c3cc4ccccc4o3)nn2-c2ccccc2)n1-c1ccccc1`, the growth was 85.9% in the assay with NCI-H23 lung; 91.3% with NCI-H226 lung; 93.5% in the assay with NCI-H322M lung; 97.9% in the assay on HOP-62 NSCLC; 97.1% with NCI-H460 lung; 86.4% in the assay on NCI-H522 lung. For the same compound, the growth with A549/ATCC NSCLC was 88.4%; in the assay on 786-0 renal, 91.4%; in the assay with COLO 205 colon, 98.3%.

On to `N=C(N)c1ccc(-c2ccc(-c3ccco3)o2)cc1`, for which the growth in the assay with NCI-H23 lung is 94.8%; with NCI-H226 lung, 77.8%; in the assay with NCI-H322M lung it was 67%; in the assay on HOP-62 NSCLC it was 81.7%; with NCI-H460 lung, 62.8%; with NCI-H522 lung it was 95%. Moreover, the growth in the assay with A549/ATCC NSCLC is 68.7%; with 786-0 renal, 79.9%; in the assay on COLO 205 colon, -90.2% (active); in the assay on DU-145 prostate it was 88.2%.

As to `COc1cc2cc3c(nc2cc1OC)CCN3Cc1ccc(NC(=O)c2ccc(Cl)c(C(F)(F)F)c2)cc1`, the growth with NCI-H23 lung was 99.7%; in the assay on NCI-H226 lung, 71.2%; with NCI-H322M lung, 84.9%; in the assay with HOP-62 NSCLC it was 105%; in the assay on NCI-H460 lung it was 107%; with NCI-H522 lung, 86.6%. Also, the growth in the assay with A549/ATCC NSCLC is 97%; in the assay with 786-0 renal, 105%; in the assay with COLO 205 colon it was 109%; with DU-145 prostate, 117%.

`O=C1/C(=C\c2ccccc2)CN(C(=O)c2ccccc2)C/C1=C\c1ccccc1`: the growth in the assay with NCI-H23 lung was 57.5%; with NCI-H226 lung, 37.3%; in the assay with NCI-H322M lung, 75.8%; in the assay on HOP-62 NSCLC, 37.1%; in the assay on NCI-H460 lung, 60.1%; in the assay on NCI-H522 lung, -0.751% (active). The growth was 61.1% in the assay with A549/ATCC NSCLC, 2.68% (active) in the assay with 786-0 renal, 41.5% in the assay with COLO 205 colon and 24.6% in the assay on DU-145 prostate.

On to `c1ccc2c(c1)oc1c3cccnc3ccc21`, for which the growth is 86.8% with NCI-H23 lung; 87.4% in the assay on NCI-H226 lung; 66% with NCI-H322M lung; 86.7% in the assay with HOP-62 NSCLC; 81.6% in the assay on NCI-H460 lung; 89.8% in the assay on NCI-H522 lung. For the same compound, the growth in the assay with A549/ATCC NSCLC is 94.1%; in the assay on 786-0 renal, 94.4%; in the assay with COLO 205 colon, 104%; in the assay with DU-145 prostate, 102%.

For the compound `N#CCCN1C/C(=C/c2ccc(Cl)cc2)C(=O)/C(=C/c2ccc(Cl)cc2)C1`, the growth in the assay on NCI-H23 lung was -29.9% (active); in the assay with NCI-H226 lung it was -56.8% (active); in the assay on NCI-H322M lung, -22.1% (active); in the assay on HOP-62 NSCLC, -58% (active); with NCI-H460 lung, -49.9% (active); with NCI-H522 lung it was -82.2% (active). The growth was -35.9% (active) in the assay with A549/ATCC NSCLC, -70.5% (active) in the assay with 786-0 renal, -84.3% (active) in the assay on COLO 205 colon and -30.7% (active) with DU-145 prostate.

Consider `COc1cc(C(=O)N2CCN(c3ccccc3OC)CC2)c(N)cc1OCCCN1CCN(c2ccccc2OC)CC1`, for which the growth with NCI-H23 lung is 69.8%; in the assay with NCI-H226 lung, 84.6%; with NCI-H322M lung, 100%; in the assay on HOP-62 NSCLC, 93.2%; with NCI-H460 lung, 108%; with NCI-H522 lung it was 79.4%. In addition, the growth is 92.7% in the assay with A549/ATCC NSCLC, 96% in the assay with 786-0 renal, 85.9% in the assay on COLO 205 colon and 103% in the assay on DU-145 prostate.
